In the supplement of paper PMC10849652 one finds log2 fold change data, which are given here for 38 targets.

About 7,900 targets were measured; listed, in parts, are those with a hit and a random draw of the rest. About 0.6% of all pairs of compound and target were hits.

UniProt P48645, sequence (P48645 whole entry, looked up): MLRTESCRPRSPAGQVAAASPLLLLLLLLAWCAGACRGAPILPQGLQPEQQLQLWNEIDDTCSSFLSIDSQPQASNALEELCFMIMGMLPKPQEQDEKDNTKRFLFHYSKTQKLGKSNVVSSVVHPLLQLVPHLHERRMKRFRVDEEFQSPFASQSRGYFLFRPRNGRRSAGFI
UniProt Q8N5F7, sequence (Q8N5F7 whole entry, looked up): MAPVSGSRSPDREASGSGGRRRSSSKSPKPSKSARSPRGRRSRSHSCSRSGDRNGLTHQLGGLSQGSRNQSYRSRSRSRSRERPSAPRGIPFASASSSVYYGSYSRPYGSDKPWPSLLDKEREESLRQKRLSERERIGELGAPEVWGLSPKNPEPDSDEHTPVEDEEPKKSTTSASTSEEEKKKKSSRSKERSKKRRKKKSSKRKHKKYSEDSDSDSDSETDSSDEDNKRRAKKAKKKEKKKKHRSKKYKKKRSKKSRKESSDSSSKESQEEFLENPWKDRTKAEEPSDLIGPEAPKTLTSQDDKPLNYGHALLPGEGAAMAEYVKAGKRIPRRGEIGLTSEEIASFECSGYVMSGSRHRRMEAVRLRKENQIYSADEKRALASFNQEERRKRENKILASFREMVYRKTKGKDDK
UniProt Q96H55, sequence (Q96H55 whole entry, looked up): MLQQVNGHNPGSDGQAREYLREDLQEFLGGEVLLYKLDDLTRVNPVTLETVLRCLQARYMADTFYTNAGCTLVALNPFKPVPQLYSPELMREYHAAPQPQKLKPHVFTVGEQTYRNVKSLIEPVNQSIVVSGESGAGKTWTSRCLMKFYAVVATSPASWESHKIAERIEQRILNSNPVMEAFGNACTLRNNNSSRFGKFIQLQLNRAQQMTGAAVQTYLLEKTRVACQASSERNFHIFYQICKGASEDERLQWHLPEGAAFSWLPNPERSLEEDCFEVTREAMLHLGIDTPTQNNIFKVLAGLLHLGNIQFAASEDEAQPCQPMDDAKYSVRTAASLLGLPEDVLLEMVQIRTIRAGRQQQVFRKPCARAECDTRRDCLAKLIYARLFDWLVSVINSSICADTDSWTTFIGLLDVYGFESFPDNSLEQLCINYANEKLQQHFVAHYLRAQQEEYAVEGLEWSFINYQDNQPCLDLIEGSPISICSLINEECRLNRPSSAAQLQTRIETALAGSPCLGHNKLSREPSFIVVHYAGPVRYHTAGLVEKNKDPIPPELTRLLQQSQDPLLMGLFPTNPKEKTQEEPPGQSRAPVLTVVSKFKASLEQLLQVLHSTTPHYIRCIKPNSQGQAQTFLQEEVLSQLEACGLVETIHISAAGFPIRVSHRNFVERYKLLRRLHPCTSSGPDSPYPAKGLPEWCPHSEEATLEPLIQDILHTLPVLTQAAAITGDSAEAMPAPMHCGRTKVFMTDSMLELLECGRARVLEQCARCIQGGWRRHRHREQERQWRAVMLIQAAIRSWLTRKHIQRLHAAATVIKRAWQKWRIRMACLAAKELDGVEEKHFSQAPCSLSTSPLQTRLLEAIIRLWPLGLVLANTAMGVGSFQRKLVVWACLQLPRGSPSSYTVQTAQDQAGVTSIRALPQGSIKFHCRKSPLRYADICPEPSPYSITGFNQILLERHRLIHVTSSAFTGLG
UniProt Q9H6N6, sequence (Q9H6N6 whole entry, looked up): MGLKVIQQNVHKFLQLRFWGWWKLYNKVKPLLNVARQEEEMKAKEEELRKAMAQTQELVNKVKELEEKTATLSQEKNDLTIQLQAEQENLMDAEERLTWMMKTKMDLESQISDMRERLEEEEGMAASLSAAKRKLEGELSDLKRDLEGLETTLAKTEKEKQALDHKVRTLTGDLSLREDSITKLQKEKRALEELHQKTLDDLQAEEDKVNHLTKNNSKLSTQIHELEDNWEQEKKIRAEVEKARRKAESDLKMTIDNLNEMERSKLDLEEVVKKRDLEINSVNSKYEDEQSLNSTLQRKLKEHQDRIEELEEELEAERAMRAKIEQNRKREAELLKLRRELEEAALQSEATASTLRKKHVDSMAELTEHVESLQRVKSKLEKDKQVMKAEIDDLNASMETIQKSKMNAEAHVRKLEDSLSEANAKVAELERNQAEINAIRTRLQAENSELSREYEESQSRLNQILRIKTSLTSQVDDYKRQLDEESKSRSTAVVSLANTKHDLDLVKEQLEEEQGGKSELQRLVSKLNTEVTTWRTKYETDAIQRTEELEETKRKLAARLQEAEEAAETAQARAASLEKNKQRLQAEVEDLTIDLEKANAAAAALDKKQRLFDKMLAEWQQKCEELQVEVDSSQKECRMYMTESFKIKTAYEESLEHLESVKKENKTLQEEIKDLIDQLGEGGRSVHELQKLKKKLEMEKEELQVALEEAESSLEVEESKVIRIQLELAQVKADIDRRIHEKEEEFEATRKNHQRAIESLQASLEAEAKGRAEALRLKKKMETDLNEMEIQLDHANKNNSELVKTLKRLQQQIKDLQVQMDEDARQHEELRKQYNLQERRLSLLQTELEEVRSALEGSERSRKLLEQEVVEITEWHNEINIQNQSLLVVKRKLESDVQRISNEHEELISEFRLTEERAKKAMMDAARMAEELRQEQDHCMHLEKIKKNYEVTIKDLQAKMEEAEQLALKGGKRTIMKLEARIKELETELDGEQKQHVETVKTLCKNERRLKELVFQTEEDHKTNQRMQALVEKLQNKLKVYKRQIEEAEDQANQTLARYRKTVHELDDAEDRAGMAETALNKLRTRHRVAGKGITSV
UniProt Q8WZ82, sequence (Q8WZ82 whole entry, looked up): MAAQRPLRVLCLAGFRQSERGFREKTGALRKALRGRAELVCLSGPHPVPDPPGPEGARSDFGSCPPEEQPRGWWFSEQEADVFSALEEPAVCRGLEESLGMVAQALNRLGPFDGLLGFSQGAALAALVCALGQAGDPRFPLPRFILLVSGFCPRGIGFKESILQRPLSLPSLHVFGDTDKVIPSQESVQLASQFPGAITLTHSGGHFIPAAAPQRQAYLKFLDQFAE
UniProt P40261, sequence (P40261 whole entry, looked up): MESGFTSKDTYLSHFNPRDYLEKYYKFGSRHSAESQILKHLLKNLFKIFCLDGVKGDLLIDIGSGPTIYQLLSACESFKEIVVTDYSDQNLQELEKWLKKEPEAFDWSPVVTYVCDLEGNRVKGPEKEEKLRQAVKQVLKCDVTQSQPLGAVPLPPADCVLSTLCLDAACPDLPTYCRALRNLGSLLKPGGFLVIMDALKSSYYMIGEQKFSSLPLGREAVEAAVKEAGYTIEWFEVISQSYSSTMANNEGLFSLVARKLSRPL
UniProt Q8N573, sequence (Q8N573 whole entry, looked up): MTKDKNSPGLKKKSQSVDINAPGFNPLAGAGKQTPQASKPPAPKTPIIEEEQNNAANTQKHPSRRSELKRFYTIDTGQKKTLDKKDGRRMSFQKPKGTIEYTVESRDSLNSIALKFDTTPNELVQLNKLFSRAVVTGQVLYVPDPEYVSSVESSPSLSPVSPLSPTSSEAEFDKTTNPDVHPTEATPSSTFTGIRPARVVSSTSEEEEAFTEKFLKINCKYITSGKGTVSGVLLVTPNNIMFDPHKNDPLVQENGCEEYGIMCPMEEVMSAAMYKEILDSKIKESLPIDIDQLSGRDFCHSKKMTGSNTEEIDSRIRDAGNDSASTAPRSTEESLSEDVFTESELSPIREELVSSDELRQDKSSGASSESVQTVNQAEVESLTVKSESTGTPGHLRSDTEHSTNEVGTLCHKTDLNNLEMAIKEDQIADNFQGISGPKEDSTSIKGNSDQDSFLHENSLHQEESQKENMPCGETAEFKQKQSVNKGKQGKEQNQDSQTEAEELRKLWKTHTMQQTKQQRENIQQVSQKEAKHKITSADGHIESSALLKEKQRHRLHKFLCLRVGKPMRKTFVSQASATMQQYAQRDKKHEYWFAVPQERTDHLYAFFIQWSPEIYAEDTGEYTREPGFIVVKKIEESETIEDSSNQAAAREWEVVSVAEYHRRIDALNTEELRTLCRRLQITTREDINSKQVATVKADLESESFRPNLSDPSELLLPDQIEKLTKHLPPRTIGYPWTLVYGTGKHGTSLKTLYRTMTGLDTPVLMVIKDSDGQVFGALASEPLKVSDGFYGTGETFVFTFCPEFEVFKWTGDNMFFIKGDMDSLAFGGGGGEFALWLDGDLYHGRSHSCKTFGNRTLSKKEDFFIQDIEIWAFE
UniProt Q9BVC4, sequence (Q9BVC4 whole entry, looked up): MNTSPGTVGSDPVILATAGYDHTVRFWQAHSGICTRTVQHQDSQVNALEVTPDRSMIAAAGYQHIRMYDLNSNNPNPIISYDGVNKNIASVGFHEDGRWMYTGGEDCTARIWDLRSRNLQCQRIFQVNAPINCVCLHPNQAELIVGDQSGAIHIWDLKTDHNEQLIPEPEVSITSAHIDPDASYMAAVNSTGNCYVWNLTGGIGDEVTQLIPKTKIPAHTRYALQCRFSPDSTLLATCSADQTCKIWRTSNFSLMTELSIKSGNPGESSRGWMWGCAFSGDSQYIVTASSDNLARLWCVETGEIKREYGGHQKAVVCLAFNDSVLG
UniProt Q92686, sequence (Q92686 whole entry, looked up): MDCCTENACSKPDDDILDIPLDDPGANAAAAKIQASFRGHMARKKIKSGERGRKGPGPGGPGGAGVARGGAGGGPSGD
UniProt P53370, sequence (P53370 whole entry, looked up): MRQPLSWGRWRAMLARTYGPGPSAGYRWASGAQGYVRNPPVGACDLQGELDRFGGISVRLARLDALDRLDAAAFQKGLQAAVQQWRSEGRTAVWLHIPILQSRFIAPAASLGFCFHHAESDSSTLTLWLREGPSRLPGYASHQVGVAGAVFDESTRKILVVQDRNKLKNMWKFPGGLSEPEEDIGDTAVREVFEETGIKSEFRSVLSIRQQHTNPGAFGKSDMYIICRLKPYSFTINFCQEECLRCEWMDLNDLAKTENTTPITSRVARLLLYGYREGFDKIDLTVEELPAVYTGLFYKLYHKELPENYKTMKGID
UniProt O75438, sequence (O75438 whole entry, looked up): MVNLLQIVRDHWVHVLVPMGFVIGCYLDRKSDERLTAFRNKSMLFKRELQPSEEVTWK
UniProt B2RBV5, sequence (B2RBV5 whole entry, looked up): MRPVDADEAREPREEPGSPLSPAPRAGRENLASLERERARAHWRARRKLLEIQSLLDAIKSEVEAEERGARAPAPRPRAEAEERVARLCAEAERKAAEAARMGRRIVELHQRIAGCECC

Compound in one assay: CC1=C(C=C(C=C1)NC(=O)C2=CC(=CC=C2)C(C)(C)C#N)NC3=CC4=C(C=C3)N=CN(C4=O)C
Put plainly: log2 fold change, soluble protein after heating vs DMSO (PISA); higher = thermal stabilisation; K562 cells, 10 uM, 30 min; active = over 0.2 and 3.5 SD of the protein, either way, in both replicates (recomputed). An outline of the steps: (§1)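 For each measurement, 10 μM compound was applied for 30 min to K562 cells at 2×10^6 cells/mL. Aliquots were heated for 3 min across 48°C-58°C, pooled, and extracted in PBS with 0.5% NP-40 at 4°C; the supernatant after 21,000xg for 90 min was soluble protein. This was quantified by TMTpro 16plex LC-MS/MS with channel sums equalised, and thermal stability was reported relative to control samples from duplicates, on a log2 fold-change scale.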
Turning to NPC1L1 (UniProt Q9UHC9), the log2 fold change is -0.014 (inactive).

For NAGPA (UniProt Q9UK23), the log2 fold change was -0.028 (inactive).

Take MSANTD2 (UniProt Q6P1R3): the log2 fold change is -0.024 (inactive).

Turning to NIPSNAP2 (UniProt C9J7B1), the log2 fold change was 0.067 (inactive).

With NDUFB1 (UniProt O75438), the log2 fold change was -0.087 (inactive).

NA (UniProt B2RBV5): the log2 fold change was -0.022 (inactive).

Regarding OAF (UniProt Q86UD1), the log2 fold change is -0.005 (inactive).

As for NEU3 isoform 2 (UniProt Q9UQ49), the log2 fold change was 0.022 (inactive).

Turning to MITF (UniProt O75030), the log2 fold change is 0.005 (inactive).

On to NDUFA7 (UniProt M0R0N0), for which the log2 fold change is -0.011 (inactive).

Take NNMT (UniProt P40261): the log2 fold change was 0.038 (inactive).

In the case of MLST8 (UniProt Q9BVC4), the log2 fold change is 0.118 (inactive).

For MYH16 (UniProt Q9H6N6), the log2 fold change is 0.484 (inactive).

With NIPSNAP3B (UniProt Q9BS92), the log2 fold change is -0.133 (inactive).

Compound in another assay: CC1=C(C=C(C=C1)NC(=O)C2=CC(=CC=C2)N(C)C)NC(=O)C3=CC=C(C=C3)O
The description is as above. The method in brief:
as §1
On to NMU (UniProt P48645), for which the log2 fold change is -0.052 (inactive).

Take OVCA2 (UniProt Q8WZ82): the log2 fold change was -0.132 (inactive).

Take NOS1AP (UniProt O75052): the log2 fold change was -0.016 (inactive).

Consider OAF (UniProt Q86UD1), for which the log2 fold change is -0.119 (inactive).

Turning to NA, A0A1W2PSA9, the log2 fold change is 0.108 (inactive).

As to NKAP (UniProt Q8N5F7), the log2 fold change is 0.233 (inactive).

Turning to MT-ND2 (UniProt P03891), the log2 fold change is 0.109 (inactive).

As to NUDT6 (UniProt P53370), the log2 fold change was 0.049 (inactive).

Consider MXRA7 isoform 3 (UniProt P84157), for which the log2 fold change is 0.178 (inactive).

For OXR1 isoform 2 (UniProt Q8N573), the log2 fold change was -0.007 (inactive).

In the case of MOB2 isoform 3 (UniProt Q70IA6), the log2 fold change is -0.039 (inactive).

Take OGFOD2 (UniProt Q6N063): the log2 fold change is -0.007 (inactive).

With MMADHC (UniProt Q9H3L0), the log2 fold change was 0.001 (inactive).

Consider NA (UniProt J3KR12), for which the log2 fold change was 0.018 (inactive).

Turning to NRGN (UniProt Q92686), the log2 fold change was -0.168 (inactive).

For the target MYO19 (UniProt Q96H55), the log2 fold change is 0.069 (inactive).

Compound in another assay: CC1=CC=C(C=C1)SC2=C3C=C(SC3=CN=C2)C(=O)N
Described as above. An outline of the steps:
as §1
On to NPC1L1 (UniProt Q9UHC9), for which the log2 fold change was 0.152 (inactive).

With NMU (UniProt P48645), the log2 fold change is 0.09 (inactive).

Turning to NKTR (UniProt P30414), the log2 fold change is -0.041 (inactive).

Turning to OVCA2 (UniProt Q8WZ82), the log2 fold change is 0.013 (inactive).

With NOS1AP (UniProt O75052), the log2 fold change was 0.08 (inactive).

Turning to NAGPA (UniProt Q9UK23), the log2 fold change is -0.004 (inactive).

On to NDUFB1 (UniProt O75438), for which the log2 fold change was -0.08 (inactive).

Consider NA (UniProt B2RBV5), for which the log2 fold change is -0.245 (inactive).

For the target NEU3 isoform 2 (UniProt Q9UQ49), the log2 fold change was -0.112 (inactive).

Regarding MRM2 (UniProt Q9UI43), the log2 fold change was 0.046 (inactive).

With NKAP (UniProt Q8N5F7), the log2 fold change was 0.017 (inactive).

Regarding MORC2 (UniProt Q9Y6X9), the log2 fold change was -0.059 (inactive).

Regarding MOB3B (UniProt Q86TA1), the log2 fold change is -0.147 (inactive).

Regarding NNMT (UniProt P40261), the log2 fold change was 0.012 (inactive).

On to MT-ND2 (UniProt P03891), for which the log2 fold change was -0.047 (inactive).

Regarding OSBPL2 (UniProt Q9H1P3), the log2 fold change was -0.203 (inactive).

As to MLST8 (UniProt Q9BVC4), the log2 fold change was 0.094 (inactive).

In the case of NUDT6 (UniProt P53370), the log2 fold change was 0.064 (inactive).

For the target MXRA7 isoform 3 (UniProt P84157), the log2 fold change was -0.174 (inactive).

For OXR1 isoform 2 (UniProt Q8N573), the log2 fold change was 0.008 (inactive).

With MYH16 (UniProt Q9H6N6), the log2 fold change is 0.143 (inactive).

Regarding MOB2 isoform 3 (UniProt Q70IA6), the log2 fold change is 0.081 (inactive).

In the case of MLH1 (UniProt P40692), the log2 fold change is 0.023 (inactive).

Turning to MMADHC (UniProt Q9H3L0), the log2 fold change was -0.078 (inactive).

NELFCD (UniProt Q8IXH7): the log2 fold change was 0.02 (inactive).

In the case of NIPSNAP3B (UniProt Q9BS92), the log2 fold change was 0.049 (inactive).

Turning to NRGN (UniProt Q92686), the log2 fold change was 0.087 (inactive).

With MYO19 (UniProt Q96H55), the log2 fold change is 0.091 (inactive).

Compound in the next assay: CC1=NC(=CC=C1)C2=C(N=C(N2)C(C)(C)C)C3=CC4=NC=CN=C4C=C3
Described as above. An outline of the steps:
as §1
As to NPC1L1 (UniProt Q9UHC9), the log2 fold change is 0.02 (inactive).

As for NMU (UniProt P48645), the log2 fold change is 0.411 (active).

Take OVCA2 (UniProt Q8WZ82): the log2 fold change is 0.086 (inactive).

With NAGPA (UniProt Q9UK23), the log2 fold change was 0.054 (inactive).

With NDUFB1 (UniProt O75438), the log2 fold change is 0.067 (inactive).

As for MITF (UniProt O75030), the log2 fold change was 0.107 (inactive).

As to NKAP (UniProt Q8N5F7), the log2 fold change was 0.052 (inactive).

Turning to MORC2 (UniProt Q9Y6X9), the log2 fold change is 0.047 (inactive).

On to MOB3B (UniProt Q86TA1), for which the log2 fold change is -0.033 (inactive).

Regarding NNMT (UniProt P40261), the log2 fold change is 0.039 (inactive).

Consider MT-ND2 (UniProt P03891), for which the log2 fold change was 0.062 (inactive).

With MLST8 (UniProt Q9BVC4), the log2 fold change was -0.079 (inactive).

On to NUDT6 (UniProt P53370), for which the log2 fold change was 0.075 (inactive).

For OXR1 isoform 2 (UniProt Q8N573), the log2 fold change is -0.071 (inactive).

Turning to MYH16 (UniProt Q9H6N6), the log2 fold change was 0.724 (active).

On to OGFOD2 (UniProt Q6N063), for which the log2 fold change was -0.091 (inactive).

With MMADHC (UniProt Q9H3L0), the log2 fold change was -0.078 (inactive).

NA (UniProt J3KR12): the log2 fold change was 0.073 (inactive).

As for NELFCD (UniProt Q8IXH7), the log2 fold change is 0.18 (inactive).

Regarding NIPSNAP3B (UniProt Q9BS92), the log2 fold change is 0.023 (inactive).

For NAP1L1 (UniProt B7Z9C2), the log2 fold change is 0.14 (inactive).

As for NA, A0A494C071, the log2 fold change was 0.011 (inactive).

As to NRGN (UniProt Q92686), the log2 fold change is -0.171 (inactive).

For the target MYO19 (UniProt Q96H55), the log2 fold change was -0.054 (inactive).
